According to PubChem BioAssay:
A number with no mark means an inactive call. The source made the active and inactive calls. Rule as the data show it, unless noted: active = inhibition above about 36%; inactive = the rest.

Tested on: transactivating tegument protein VP16 (Human herpesvirus 1)
Experiment: compounds suppressing VP16-driven luciferase signal – cell-based, luminescence, single concentration, counter-screen for SRC2 inhibitor project (AID 652007)
Details: cell-based VP16 transactivation luciferase reporter, at 8.9 µM, active compounds read high

| SMILES | inhibition |
| --- | --- |
| COC(=O)c1ccc2c(=O)n(CCCCCC(=O)O)c(=S)[nH]c2c1 | 6.79% |
| CC(C)(C)C(=O)Nc1ccc(C(=O)N/N=C/c2ccccc2OC(=O)c2ccc(Cl)cc2)cc1 | 6.84% |
| Cc1cc2nccc(-c3ccncc3)n2n1 | 3.85% |
| Cc1ccc(C(=O)NNC(=O)CCCN2C(=O)/C(=C/c3ccccc3Cl)SC2=S)cc1 | 53.4% (active) |
| Cc1cc(C)cc(OCC(=O)NCC2CCCO2)c1 (stereo not given) | -1.96% |
| O=C(Nc1ccccc1)NN(C(=O)CCl)c1ccccc1 | 32.9% |
| C=C(C(=O)c1ccccc1)C(C)C(=C)C(=O)c1ccccc1 | 53.9% (active) |
| COc1ccc(C(=O)C(CCC(CNC(C)(C)C)C(=O)c2ccc(OC)cc2)CNC(C)(C)C)cc1 (stereo not given) | 10.4% |
| Cc1nn(C)cc1C(C)NC(=O)c1cc(COc2cccc3cnccc23)on1 (stereo not given) | -5.71% |
| Cc1cccc(CN2CCN(C(=O)CCl)CC2)c1 | 38% (active) |
| Cc1ccc(C2=NN(C(=O)CCl)C(c3ccco3)C2)o1 (stereo not given) | 15.3% |
| CCc1ccc(-c2nc(CS(=O)CC(=O)NCc3ccco3)c(C)o2)cc1 (stereo not given) | 3.28% |
| O=C(c1ccc(F)cc1)C(CN1CCOCC1)c1ccccc1 (stereo not given) | 35% |
| Nc1ccc(-c2nc3ccc(C(=O)O)cc3s2)cc1 | 40.2% (active) |
| COc1cc(/C=C/C(=O)c2ccc3c(c2)OCCO3)cc(Br)c1OCC(=O)N(C)C | 30.9% |
| Cc1cccc(C)c1NS(=O)(=O)c1ccc(-c2cnc(C3CC3)o2)cc1 | 2.97% |
| Cc1ccc(C2=NN(C(=O)CCl)C(c3cccs3)C2)o1 (stereo not given) | 17.2% |
| Cn1c(/C=C/c2ccc(Br)cc2)c([N+](=O)[O-])c(=O)n(C)c1=O | 15.8% |
| Cc1noc(C)c1COC(=O)c1cccc(S(=O)(=O)N2CCCCCC2)c1 | 9.01% |
| O=c1cc(CCl)nc(Cc2c(Cl)cccc2Cl)[nH]1 | 16.8% |

| SMILES | inhibition |
| --- | --- |
| CC(C)C(=O)NC(c1ccco1)c1ccc2cccnc2c1O (stereo not given) | -13.3% |
| Cc1nc([N+](=O)[O-])c(Sc2nc3ccccc3[nH]2)n1Cc1ccccc1 | -3.82% |
| CCOc1ccc(C(=O)C(CCC(CN(C)C)C(=O)c2ccc(OCC)cc2)CN(C)C)cc1 (stereo not given) | 42.6% (active) |
| O=C(NCCCn1ccnc1)c1ccc(N2CCCCCC2)c([N+](=O)[O-])c1 | 26.9% |
| CC1CCN(c2ccc(-c3cccs3)nn2)CC1 | 34.7% |
| COCCN(C(=O)CCl)C(C(=O)NC1CCCCC1)c1ccccc1C (stereo not given) | 45.5% (active) |
| O=C(O)CCn1c(O)c(C=C2N=c3ccccc3=N2)sc1=S | 34.1% |
| CCCCn1c(CCl)nc2cc(S(=O)(=O)N3CCOCC3)ccc21 | 22% |
| Cc1ccc(-n2c(-c3ccc(Cl)cc3)c[n+]3c2CCC3)cc1 | 13.4% |
| CCOc1ccc(CC(=O)Nc2ccc(NC(=O)c3ccco3)cc2)cc1OCC | 7.03% |
| COc1ccc(COC(=O)C2=C(C)NC(=O)NC2c2ccc(F)cc2)cc1 (stereo not given) | 10.2% |
| O=C(O)CCCCCN1C(=O)CSC1=S | -0.37% |
| CCN(CC)S(=O)(=O)c1cccc(C(=O)N/N=C(\C)c2ccc(O)cc2O)c1 | 2.49% |
| O=C1Cc2c([nH]c3ccc([N+](=O)[O-])cc23)-c2ccccc2N1 | 23.5% |
| COc1ccc2nc(C)cc(Sc3nc4ccccc4s3)c2c1 | 26% |
| Cc1cc(Sc2nnc(N)s2)c2ccccc2n1 | 11.7% |
| CCCCN(CC)Cc1ccc(CNC(=S)Nc2ccc(C)cc2Cl)o1 | 12.7% |
| CCOc1cc(/C=C/C(=O)c2ccc(C)cc2)ccc1OCC(=O)N(C)C | 16.4% |
| Cc1ccc2nc(NC(=O)CSCC(=O)OCC(=O)c3ccc(Br)cc3)sc2c1 | 77.8% (active) |
| CCCCCCCN(c1ccccc1)[C@@H]1C[C@H]2CCCC(=O)N3CC[C@@H](C1)[C@@H]23 | 25% |

Target: Nuclear receptor coactivator 2 (Homo sapiens) (UniProt Q15596)
Sequence (Q15596 whole entry, looked up, the tested form may be a part): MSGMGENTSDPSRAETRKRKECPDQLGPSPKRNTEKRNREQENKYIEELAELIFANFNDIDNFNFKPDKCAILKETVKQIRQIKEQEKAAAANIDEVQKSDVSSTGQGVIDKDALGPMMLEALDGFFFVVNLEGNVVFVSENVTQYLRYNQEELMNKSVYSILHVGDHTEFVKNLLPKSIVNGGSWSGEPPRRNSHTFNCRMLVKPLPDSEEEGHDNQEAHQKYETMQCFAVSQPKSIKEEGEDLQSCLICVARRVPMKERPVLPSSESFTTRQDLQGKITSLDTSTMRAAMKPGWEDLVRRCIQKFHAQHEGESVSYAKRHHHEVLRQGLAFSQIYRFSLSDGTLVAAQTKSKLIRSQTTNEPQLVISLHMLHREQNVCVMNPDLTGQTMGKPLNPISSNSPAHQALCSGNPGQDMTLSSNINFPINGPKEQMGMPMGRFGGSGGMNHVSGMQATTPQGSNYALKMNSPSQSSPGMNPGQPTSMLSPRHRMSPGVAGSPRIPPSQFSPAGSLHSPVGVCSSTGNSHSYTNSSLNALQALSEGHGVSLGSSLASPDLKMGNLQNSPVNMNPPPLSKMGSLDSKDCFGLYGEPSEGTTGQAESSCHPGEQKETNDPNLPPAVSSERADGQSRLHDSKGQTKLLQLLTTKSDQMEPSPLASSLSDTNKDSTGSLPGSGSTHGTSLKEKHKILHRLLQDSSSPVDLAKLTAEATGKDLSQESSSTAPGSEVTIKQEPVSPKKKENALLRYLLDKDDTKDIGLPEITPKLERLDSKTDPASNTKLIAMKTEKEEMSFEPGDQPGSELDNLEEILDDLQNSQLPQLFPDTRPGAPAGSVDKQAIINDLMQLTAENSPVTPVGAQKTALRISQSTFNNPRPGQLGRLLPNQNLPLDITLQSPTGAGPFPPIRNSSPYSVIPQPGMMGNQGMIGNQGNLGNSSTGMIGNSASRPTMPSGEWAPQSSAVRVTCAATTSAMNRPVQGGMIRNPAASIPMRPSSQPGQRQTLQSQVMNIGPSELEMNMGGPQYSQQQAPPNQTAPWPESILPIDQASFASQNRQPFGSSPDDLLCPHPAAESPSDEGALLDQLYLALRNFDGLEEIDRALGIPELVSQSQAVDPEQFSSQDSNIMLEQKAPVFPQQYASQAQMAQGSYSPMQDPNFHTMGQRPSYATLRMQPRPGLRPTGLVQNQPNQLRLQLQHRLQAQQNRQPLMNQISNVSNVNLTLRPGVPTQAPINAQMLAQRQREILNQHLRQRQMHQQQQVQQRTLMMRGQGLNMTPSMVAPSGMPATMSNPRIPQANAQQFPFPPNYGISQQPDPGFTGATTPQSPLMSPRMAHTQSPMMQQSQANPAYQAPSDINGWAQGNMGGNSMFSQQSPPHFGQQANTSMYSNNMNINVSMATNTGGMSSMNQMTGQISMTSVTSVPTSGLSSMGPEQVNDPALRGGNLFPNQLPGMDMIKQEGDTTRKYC
Experiment: inhibition of GAL4-SRC2 driven luciferase expression – cell-based, luminescence, HEK293, triplicate, confirmation (AID 652008;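 active = mean inhibition above 46.5%, the solvent-only control mean plus 3 SD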;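 also: 0% = DMSO-treated cells and 100% = Gossypol at 36 µM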)
Details: HEK293 GAL4-SRC2 luciferase reporter, at 8.9 µM, active compounds read high

| SMILES | inhibition |
| --- | --- |
| COC(=O)c1ccc2c(=O)n(CCCCCC(=O)O)c(=S)[nH]c2c1 | 32.2% |
| CC(C)(C)C(=O)Nc1ccc(C(=O)N/N=C/c2ccccc2OC(=O)c2ccc(Cl)cc2)cc1 | 35.1% |
| Cc1cc2nccc(-c3ccncc3)n2n1 | 33.4% |
| Cc1ccc(C(=O)NNC(=O)CCCN2C(=O)/C(=C/c3ccccc3Cl)SC2=S)cc1 | 60.2% (active) |
| Cc1cc(C)cc(OCC(=O)NCC2CCCO2)c1 (stereo not given) | 28.9% |
| O=C(Nc1ccccc1)NN(C(=O)CCl)c1ccccc1 | 56.9% (active) |
| C=C(C(=O)c1ccccc1)C(C)C(=C)C(=O)c1ccccc1 | 51.8% (active) |
| COc1ccc(C(=O)C(CCC(CNC(C)(C)C)C(=O)c2ccc(OC)cc2)CNC(C)(C)C)cc1 (stereo not given) | 20.1% |
| Cc1nn(C)cc1C(C)NC(=O)c1cc(COc2cccc3cnccc23)on1 (stereo not given) | 33.3% |
| Cc1cccc(CN2CCN(C(=O)CCl)CC2)c1 | 33.5% |
| Cc1ccc(C2=NN(C(=O)CCl)C(c3ccco3)C2)o1 (stereo not given) | 51.2% (active) |
| CCc1ccc(-c2nc(CS(=O)CC(=O)NCc3ccco3)c(C)o2)cc1 (stereo not given) | 56.7% (active) |
| O=C(c1ccc(F)cc1)C(CN1CCOCC1)c1ccccc1 (stereo not given) | 82.6% (active) |
| Nc1ccc(-c2nc3ccc(C(=O)O)cc3s2)cc1 | 60.6% (active) |
| COc1cc(/C=C/C(=O)c2ccc3c(c2)OCCO3)cc(Br)c1OCC(=O)N(C)C | 50.3% (active) |
| Cc1cccc(C)c1NS(=O)(=O)c1ccc(-c2cnc(C3CC3)o2)cc1 | 17.2% |
| Cc1ccc(C2=NN(C(=O)CCl)C(c3cccs3)C2)o1 (stereo not given) | 56.9% (active) |
| Cn1c(/C=C/c2ccc(Br)cc2)c([N+](=O)[O-])c(=O)n(C)c1=O | 40.7% |
| Cc1noc(C)c1COC(=O)c1cccc(S(=O)(=O)N2CCCCCC2)c1 | 13% |
| O=c1cc(CCl)nc(Cc2c(Cl)cccc2Cl)[nH]1 | 54.1% (active) |

| SMILES | inhibition |
| --- | --- |
| CC(C)C(=O)NC(c1ccco1)c1ccc2cccnc2c1O (stereo not given) | 8.96% |
| Cc1nc([N+](=O)[O-])c(Sc2nc3ccccc3[nH]2)n1Cc1ccccc1 | 32.5% |
| CCOc1ccc(C(=O)C(CCC(CN(C)C)C(=O)c2ccc(OCC)cc2)CN(C)C)cc1 (stereo not given) | 54.2% (active) |
| O=C(NCCCn1ccnc1)c1ccc(N2CCCCCC2)c([N+](=O)[O-])c1 | 54.3% (active) |
| CC1CCN(c2ccc(-c3cccs3)nn2)CC1 | 47.3% (active) |
| COCCN(C(=O)CCl)C(C(=O)NC1CCCCC1)c1ccccc1C (stereo not given) | 58.5% (active) |
| O=C(O)CCn1c(O)c(C=C2N=c3ccccc3=N2)sc1=S | 72.1% (active) |
| CCCCn1c(CCl)nc2cc(S(=O)(=O)N3CCOCC3)ccc21 | 64.1% (active) |
| Cc1ccc(-n2c(-c3ccc(Cl)cc3)c[n+]3c2CCC3)cc1 | 18.6% |
| CCOc1ccc(CC(=O)Nc2ccc(NC(=O)c3ccco3)cc2)cc1OCC | 41.9% |
| COc1ccc(COC(=O)C2=C(C)NC(=O)NC2c2ccc(F)cc2)cc1 (stereo not given) | 31.4% |
| O=C(O)CCCCCN1C(=O)CSC1=S | 7.01% |
| CCN(CC)S(=O)(=O)c1cccc(C(=O)N/N=C(\C)c2ccc(O)cc2O)c1 | 31.6% |
| O=C1Cc2c([nH]c3ccc([N+](=O)[O-])cc23)-c2ccccc2N1 | 51% (active) |
| COc1ccc2nc(C)cc(Sc3nc4ccccc4s3)c2c1 | 51.3% (active) |
| Cc1cc(Sc2nnc(N)s2)c2ccccc2n1 | 32% |
| CCCCN(CC)Cc1ccc(CNC(=S)Nc2ccc(C)cc2Cl)o1 | 30.4% |
| CCOc1cc(/C=C/C(=O)c2ccc(C)cc2)ccc1OCC(=O)N(C)C | 31.6% |
| Cc1ccc2nc(NC(=O)CSCC(=O)OCC(=O)c3ccc(Br)cc3)sc2c1 | 89.2% (active) |
| CCCCCCCN(c1ccccc1)[C@@H]1C[C@H]2CCCC(=O)N3CC[C@@H](C1)[C@@H]23 | 35% |
